The nature of assay [1]: qHTS assay for small molecule agonists of the p53 signaling pathway (AID 651631; calls by dose curve; also: nearly all actives have a fitted effect of over 15% in size). The procedure, abridged: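 Stably transfected HCT-116 cells (beta-lactamase behind p53 response elements) get compounds after a 5 h settling period; 16 h later at 37 °C, FRET substrate is loaded and fluorescence read after 2 h.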
(In general: In qHTS, concentration-response curves come from the screen itself.)

Assay [2] can be described thus: qHTS assay for small molecules that induce genotoxicity in human embryonic kidney cells expressing luciferase-tagged ATAD5 (AID 651632). Also: nearly all actives have a fitted effect of over 15% in size. Also: potency is read from the fitted curve at half-maximal effect. In outline:
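HEK293T cells carrying a luciferase reporter tagged to ATAD5 were exposed to compound or DMSO vehicle for 16 hr at 37C, 5% CO2. Amplite was added, and after 30 min at room temperature luciferase activity was read as a marker of ATAD5 induction.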

Assay [3] in a line: qHTS assay for small molecule agonists of the p53 signaling pathway - cell viability (AID 651633; calls by dose curve;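 also: p53RE-bla HCT reporter cells with a stable beta-lactamase p53 reporter; series mostly up to about 83 µM; nearly all actives have a fitted effect of over 30% in size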). The procedure, abridged:
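p53RE-bla cells, seeded at 4,000 per well and rested 5 h at 37 C/5% CO2, received compounds in DMSO for 16 h at 37 C. CellTiter-Glo was then added, and luminescence was read after 30 min at room temperature to gauge cytotoxicity.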

Assay [4] in a line: qHTS assay for small molecules that induce genotoxicity in human embryonic kidney cells expressing luciferase-tagged ATAD5 - cell viability (AID 651634; calls by dose curve; also: nearly all actives have a fitted effect of over 25% in size). The procedure, abridged:
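HEK293T cells expressing luciferase-tagged ATAD5 were exposed to compound or DMSO for 15.5 hr at 37C, 5% CO2. Viability was then read as live-cell protease activity by CellTiter-Fluor fluorescence after 30 min at 37C.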

The nature of assay [5]: qHTS assay for small molecule disruptors of the mitochondrial membrane potential - cell viability (AID 720634; calls by dose curve;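 also: human HepG2 liver cancer cells; series mostly up to about 83 µM; nearly all actives have a fitted effect of over 20% in size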). The procedure, abridged: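 HepG2 cells seeded overnight at 37 C, then exposed to compound or DMSO for 1 hr at 37 C, 5% CO2. m-MPI dye added, then CellTiter-Glo for 30 min at room temperature; viability read as ATP luminescence.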
Assay [6] is described as follows: qHTS assay for small molecule disruptors of the mitochondrial membrane potential (AID 720635). The procedure, abridged: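 HepG2 cells (2,000/well) attached overnight at 37C, then took compound for 1 hr at 37C, 5% CO2. Mito-MPS dye was added for 30 min; fluorescence was read at 490/535 nm (monomers) and 540/590 nm (aggregates).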
Assay [7] in a line: qHTS assay to test for compound auto fluorescence at 590 nm (red) in HepG2 cells (AID 720674). The procedure, abridged:
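Rose Bengal sodium served as the red fluorophore standard. HepG2 monolayers (overnight attachment, MEM with 10% FBS) were exposed to test compounds for 1 hr at 37 C and read at Ex 540/Em 590 nm.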

Assay [8] can be described thus: qHTS assay to test for compound auto fluorescence at 535 nm (green) in HepG2 cells (AID 720675).
A short description of assay [9]: qHTS assay to test for compound auto fluorescence at 460 nm (blue) in HEK293 cells (AID 720678). In outline: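 Auto fluorescence in the blue band was quantified as triamterene equivalency. HEK293 cells were seeded at 2,000/well, dosed after a 4-5 hr attachment, and kept overnight at 37C before the 405/460 nm reading.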
Assay [10] in a line: qHTS assay to test for compound auto fluorescence at 590 nm (red) in HEK293 cells (AID 720679). The procedure, abridged: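 Autofluorescence equivalency to Rose Bengal sodium, 540/590nm, in HEK293 cells exposed overnight to 23 nL compound per well.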
A short description of assay [11]: qHTS assay to test for compound auto fluorescence at 535 nm (green) in HEK293 cells (AID 720680).
Assay [12] can be described thus: qHTS assay to test for compound auto fluorescence at 460 nm (blue) in HEK293 cell free culture (AID 720681). The procedure, abridged: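 Test compounds were pinned into cell-free culture medium (DMEM with 10% FBS) and fluorescence was read directly at Ex/Em 405/460 nm. Signals were expressed as fluorescence equivalents of triamterene, with DMSO vehicle as control.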

Assay [13] can be described thus: qHTS assay to test for compound auto fluorescence at 590 nm (red) in HEK293 cell free culture (AID 720683). In outline: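 Tox21 10K library compounds were pinned into cell-free DMEM with 10% FBS and fluorescence was read at excitation 540 nm. Activity is expressed as Rose Bengal sodium equivalency.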
A short description of assay [14]: qHTS assay to test for compound auto fluorescence at 460 nm (blue) in HepG2 cell free culture (AID 720685). In outline:
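Compound (23 nL) or DMSO pinned into cell-free MEM with 10% FBS; blue fluorescence read at 405/460 nm excitation/emission, expressed as auto-fluorescence equivalency to triamterene.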

Assay [15] is described as follows: qHTS assay to test for compound auto fluorescence at 535 nm (green) in HepG2 cell free culture (AID 720686).
Assay [16] can be described thus: qHTS assay to test for compound auto fluorescence at 460 nm (blue) in HepG2 cells (AID 720687). The procedure, abridged:
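Cells (2,000/well in MEM with 10% FBS) attached overnight at 37 C, then were exposed to compound or DMSO for 1 hr at 37 C, 5% CO2. Fluorescence read at Ex/Em 405/460 nm, expressed as triamterene-equivalent signal.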

In assay [17] the target is Glucocorticoid receptor (Homo sapiens) (UniProt P04150). In words: qHTS assay to identify small molecule agonists of the glucocorticoid receptor (GR) signaling pathway (AID 720691; active = well fitted activation curve with a large enough effect in the signal ratio in the repeat runs, not every such curve was filed as active; the % refers to the signal ratio). In outline:
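GR-bla HeLa cells (beta-lactamase reporter under glucocorticoid response element) were plated 4 h at 37 C/5% CO2, given compounds in DMSO, and incubated 18 h at 37 C. LiveBLAzer B/G FRET substrate was added for 2 h at room temperature, then fluorescence intensity read.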

Assay [18] shares this target. As to the kind of experiment: qHTS assay to identify small molecule antagonists of the glucocorticoid receptor (GR) signaling pathway (AID 720692; active = well fitted inhibition curve with a large enough effect in the signal ratio in the repeat runs, not every such curve was filed as active; the % refers to the signal ratio). The procedure, abridged: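 GR-bla HeLa cells (beta-lactamase reporter under glucocorticoid response element) were pre-plated 4 h at 37 C, treated with compounds plus 5 nM dexamethasone (final) for 18 h, then read by LiveBLAzer B/G FRET fluorescence after 2 h.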

Assay [19] is described as follows: qHTS assay to test for compound auto fluorescence at 535 nm (green) in HEK293 cell free culture (AID 720682). In outline:
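Using fluorescein as calibrant, autofluorescence was quantified at 485/535 nm in cell-free DMEM containing 10% FBS after pintool addition of compound or vehicle.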

A short description of assay [20]: qHTS assay to test for compound auto fluorescence at 590 nm (red) in HepG2 cell free culture (AID 720684). In outline: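 Measured in medium alone (MEM containing 10% FBS) following pintool addition of compound; emission at 590 nm with 540 nm excitation, referenced to Rose Bengal sodium.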

Data on seven compounds can be found in PubChem BioAssay (Tox21).

Structures are written as SMILES. Unmarked numbers belong to inactive results. Records with an inconclusive call do not appear. Activity calls are given as the source filed them. Unless noted, calls follow the shape of the dose curve; as a rule, active = well fitted curve in the direction sought with a large enough effect in the repeat runs; inconclusive = weak or mixed curves; inactive = no such curve, though single readings can be large; an effect the other way counts as inactive or inconclusive.
% is scaled to controls: 0 for no effect and ±100 for the full control effect.

Sequence of Glucocorticoid receptor (Homo sapiens) (P04150 whole entry, looked up): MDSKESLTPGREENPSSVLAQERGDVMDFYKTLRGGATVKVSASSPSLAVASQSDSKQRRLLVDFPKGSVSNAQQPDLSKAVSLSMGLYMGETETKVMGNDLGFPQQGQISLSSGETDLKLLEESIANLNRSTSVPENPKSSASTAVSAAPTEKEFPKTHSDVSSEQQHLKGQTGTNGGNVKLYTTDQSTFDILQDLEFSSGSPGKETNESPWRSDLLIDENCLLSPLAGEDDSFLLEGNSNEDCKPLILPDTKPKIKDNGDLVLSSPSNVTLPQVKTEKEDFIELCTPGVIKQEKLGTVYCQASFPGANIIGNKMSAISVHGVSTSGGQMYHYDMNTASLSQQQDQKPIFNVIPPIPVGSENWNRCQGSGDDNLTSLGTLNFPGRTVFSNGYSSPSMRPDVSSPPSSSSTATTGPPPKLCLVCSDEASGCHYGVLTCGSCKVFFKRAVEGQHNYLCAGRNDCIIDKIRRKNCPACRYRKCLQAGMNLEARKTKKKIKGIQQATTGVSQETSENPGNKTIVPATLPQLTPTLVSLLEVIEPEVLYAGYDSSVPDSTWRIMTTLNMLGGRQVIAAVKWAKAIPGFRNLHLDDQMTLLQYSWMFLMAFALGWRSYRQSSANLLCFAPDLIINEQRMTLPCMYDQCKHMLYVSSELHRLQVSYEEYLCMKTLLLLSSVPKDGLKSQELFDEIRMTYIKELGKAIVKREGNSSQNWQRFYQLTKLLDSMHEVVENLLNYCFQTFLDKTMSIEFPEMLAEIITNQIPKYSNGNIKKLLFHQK

On to `CCc1ccc(CC)cc1`, for which the Potency entry in assay [1], in assay [2], in [6] and in assay [17] was “inactive” in each case. The outcome in [3], in [4], in [5], in [7], in [8] and in assay [9] was inactive. Also, the outcome in [10], in [11], in [12], in assay [13], in assay [14] and in assay [15] was inactive. The compound was called inactive in assay [16] and in [18].
With `CCCCS`, the Potency entry in assay [1], in assay [2], in [6] and in assay [17] was “inactive” each time. Further, the outcome in [3], in assay [4], in [5], in assay [7], in assay [8] and in assay [9] was inactive. Also, the call in assay [10], in assay [11], in assay [12], in assay [19], in [13] and in assay [20] was inactive. Also, the compound was called inactive in assay [15], in assay [16] and in assay [18].
As for `O=C(OOC(=O)c1ccccc1)c1ccccc1`, the Potency result in [1], in [2], in [6] and in assay [17] was “inactive” each time. Moreover, the compound was called inactive in [3], in assay [4], in assay [5], in assay [7], in assay [8] and in assay [9]. The call in [10], in [11], in assay [12], in assay [19], in [13] and in [20] was inactive. In addition, the result in [14], in [16] and in assay [18] was inactive.
As to `CC/C=C\CCOC(=O)c1ccccc1`, the Potency entry in [1], in assay [2], in assay [6] and in [17] was “inactive” each time. The result in assay [3], in assay [4], in assay [5], in assay [7], in [8] and in assay [9] was inactive. In addition, the result in assay [10], in [11], in assay [12], in assay [19], in assay [13] and in assay [14] was inactive. Further, the outcome in assay [16] was inactive.
For the compound `NCC1CCC(C(=O)Oc2ccc(CCC(=O)O)cc2)CC1` (configuration not stated), the Potency entry in assay [1], in assay [2] and in assay [6] was “inactive” each time. Besides, the compound was classed as inactive in [3], in assay [4], in [5], in assay [7], in [8] and in assay [9]. Moreover, the compound was classed as inactive in assay [10], in [11], in [12], in assay [19], in assay [13] and in [14]. For the same compound, the result in assay [15] and in assay [16] was inactive.
As to `Nc1cc(S(=O)(=O)O)ccc1O`, the Potency entry in assay [1], in [2], in assay [6] and in assay [17] was “inactive” in each case. The compound was classed as inactive in assay [3], in [4], in assay [5], in assay [7], in assay [8] and in assay [9]. Also, the call in assay [10], in [11], in assay [12], in assay [19], in assay [13] and in [20] was inactive. Moreover, the compound was called inactive in assay [15], in assay [16] and in assay [18].
In the case of `COc1ccc2cc(CCC(C)=O)ccc2c1`, the Potency entry in [1], in [6] and in assay [17] was “inactive” throughout. The Potency in assay [2] is 4.52 µM (active). The compound was classed as inactive in assay [3], in assay [4] and in [5]. In addition, the fluorescence, relative to Rose Bengal in assay [7] was -0.0879% [at 18.6 µM]. For the same compound, the fluorescence, % of fluorescein control was -0.11% [at 18.6 µM] in assay [8] and -0.0938% [at 18.6 µM] in assay [15]. Moreover, the fluorescence, % of triamterene in assay [9] is 0.0581% [at 18.6 µM]. The fluorescence, % of fluorescent control is 0.875% [at 18.6 µM] in assay [10]; -0.26% [at 18.6 µM] in assay [12]; 0.474% [at 18.6 µM] in [13]; 0.0413% [at 18.6 µM] in assay [14]; 0.0207% [at 18.6 µM] in assay [16]. Further, the fluorescence, % of fluorescein in assay [11] was -0.0683% [at 18.6 µM]. Besides, the activity change in assay [19] is -0.0416% [at 18.6 µM].
